The target of assay [1] is Bile acid receptor (Homo sapiens) (UniProt Q96RI1). Description: OT_FXR_FXRSRC1_1440: Odyssey Thera (OT) 24-hour HEK293T Protein-Complementation Assay for Farnesoid X receptor/SRC-1 Co-activator (AID 2283384). The gist of the method: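 Compounds are applied to human kidney HEK293T cells expressing bait and prey fused to reporter protein fragments; after 24 h, reconstituted reporter fluorescence is measured. Activity is fitted as signal gain over DMSO.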

The subject of assay [2] is Thyroperoxidase (TPO), gene 54314. Description: CCTE_Simmons_AUR_rTPO: CCTE's Amplex UltraRed Assay for Thyroperoxidase (TPO) Inhibition, Simmons Lab (AID 2283662). The gist of the method: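 Rat thyroid microsomes (5 ug protein) were incubated with test compound (8 concentrations, 5 nM–87.5 uM final, 0.5% DMSO), 25 uM Amplex UltraRed and 300 uM H2O2 in 200 mM phosphate buffer for 30 min at 37C in the dark; fluorescence read at 544/590 nm.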

Assay [3] is described as follows: CCTE_Simmons_CellTiterGLO_HEK293T: Viability Assessment in CCTE's Assays for Thyroperoxidase (TPO) Inhibition, Simmons Lab (AID 2283665).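 As to AC50: cells exposed to compound for 24 h before readout; actives reduce ATP signal below DMSO vehicle meaning cytotoxicity.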 A digest of the protocol: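 HEK293T, 10 000 cells/well, DMEM + 1% FBS; 8-pt titration 5 nM–87.5 uM [final], 0.5% DMSO; 24 hr, 37C, 5% CO2; CellTiter-Glo luminescence; n=3 biological replicates.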
Assay [4] deals with human Retinoic Acid Receptor beta (RARb), RARB (gene 5915) (UniProt P10826). Briefly: ATG_RARb_TRANS: Attagene TRANS-FACTORIAL HepG2 Assay for human Retinoic Acid Receptor beta (AID 2283004). A digest of the protocol:
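Transient transfection of HepG2 with multiple reporter units → chemical dosing, 24 h → total RNA isolation → RT with oligo(dT) → reporter-specific PCR, 6-FAM primer extension, HpaI digest → capillary electrophoresis. Positive direction vs DMSO control.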

Assay [5] has as its target Retinoic acid receptor alpha (Homo sapiens) (UniProt P10276). Briefly: ATG_RARa_TRANS: Attagene TRANS-FACTORIAL HepG2 Assay for human Retinoic Acid Receptor alpha (RARa) (AID 2283005). A digest of the protocol: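 HepG2 cells transiently transfected with multiple reporter units expressing chimeric RARα-GAL4 fusion, with GAL4-UAS-driven reporters. After 24 h compound exposure, reporter mRNA induction quantified by RT-PCR and capillary electrophoresis with fluorescent labeling; gain-of-signal fitted relative to DMSO control.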

Assay [6] addresses human Matrix Metalloproteinase-9 (MMP9), MMP9 (gene 4318) (UniProt P14780). Description: NVS_ENZ_hMMP9: NovaScreen (NVS) Enzymatic Assay for human Matrix Metalloproteinase-9 (MMP9) (AID 2283190).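 Also: cell-free recombinant MMP9 protease activity read by fluorescent substrate signal; active means inhibition seen as loss of fluorescence signal versus DMSO.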 A digest of the protocol:
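Cell-free fluorescence-intensity enzyme activity assay using extracted protein, read 1 h after dosing. Loss of signal versus DMSO baseline indicates inhibition; primary screen in duplicate at 25 uM, actives followed up in concentration series.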

For assay [7], the target named is Estrogen receptor (Homo sapiens) (UniProt P03372). Description: OT_ER_ERaERa_1440: Odyssey Thera (OT) 24-hour HEK293T Protein-Complementation Assay for Estrogen Receptor-alpha/-alpha Homodimer (AID 2283349).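 Also: hits raise fluorescence above DMSO for agonists and antagonists alike.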 A digest of the protocol: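 Readout is the rise in mean fluorescence from reporter fragment complementation when ERα LBD (aa 310-547) units dimerize in HEK293T cells. Measured 24 h after dosing and analysed as increase over DMSO control.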

The target is the same in assay [8]. Briefly: OT_ER_ERaERa_0480: Odyssey Thera (OT) 8-hour HEK293T Protein-Complementation Assay for Estrogen Receptor-alpha/-alpha Homodimer (AID 2283351).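 Also: rise in fluorescence from reassembled reporter fragments on ERα LBD homodimer in nucleus or whole cell.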 The gist of the method:
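HEK293T, stable ERα LBD (aa 310-547) PCA homodimer; 8 h compound exposure; fluorescence intensity, laser scanning cytometer; positive fitting direction, DMSO baseline.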

For assay [9] the target is unchanged. Description: OT_ERa_GFPERaERE_0480: Odyssey Thera (OT) 8-hour HeLa Transcription Induction Assay for Estrogen Receptor (AID 2283381; active = hit-call score of the fitted dose curve at least 0.9, where 1 is the maximum; inactive = score below 0.9). A digest of the protocol: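 Fluorescent reporter signal, imaged by microscopy and scored with image-analysis algorithms, was taken 8 h after chemical dosing of HeLa cells; activity was fitted upward relative to DMSO.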
The target is the same in assay [10]. Briefly: OT_ERa_GFPERaERE_0120: Odyssey Thera (OT) 2-hour HeLa Transcription Induction Assay for Estrogen Receptor (AID 2283382). A digest of the protocol: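 HeLa, 384-well, 2 h chemical exposure; GFP reporter induction (ERE), fluorescence microscopy; high content image analysis; positive fitting direction vs DMSO.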
The target of assay [11] is Peroxisome proliferator-activated receptor gamma (Homo sapiens) (UniProt P37231). Briefly: OT_PPARg_PPARgSRC1_0480: Odyssey Thera (OT) 8-hour Protein-Complementation Assay for Peroxisome Proliferator-activated Receptor Gamma / SRC-1 Co-activator (AID 2283387).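 Also: nuclear to cytoplasmic split Venus YFP fluorescence ratio reporting PPARg SRC-1 interaction.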 A digest of the protocol:
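Protein-fragment complementation of split Venus YFP reports PPARg/SRC-1 interaction in HEK293T (transfected 48 h before treatment), exposed 8 h. Readout: N/C fluorescence ratio at 488 nm from imaging, Draq5 for segmentation, positive fit relative to DMSO.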

For assay [12] the target is unchanged. Description: OT_PPARg_PPARgSRC1_1440: Odyssey Thera (OT) 24-hour Protein-Complementation Assay for Peroxisome Proliferator-activated Receptor Gamma/ SRC-1 Co-activator (AID 2283388).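 Also: nuclear to cytoplasmic ratio of reconstituted Venus YFP fluorescence in fixed imaged cells.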 The gist of the method:
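Protein-fragment complementation between PPARg and coactivator SRC-1 was measured by fluorescence imaging in transiently transfected HEK293T cells after 24 h treatment. Signal was quantified as N/C ratio in the 488 nm channel, with DMSO as negative control.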

Assay [13] concerns the target human Ephrin type-A Receptor 1 (EphA1), EPHA1 (gene 2041) (UniProt P21709). Description: NVS_ENZ_hEphA1: NovaScreen (NVS) Enzymatic Assay for human Ephrin type-A Receptor 1 (EphA1) (AID 2283158).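 Also: activity is signal loss versus DMSO meaning EphA1 kinase inhibition.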 The gist of the method: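 Chemicals first tested in duplicate at 25 uM against recombinant EphA1 with a fluorescent substrate; those passing threshold went to singleton dose-response topping at 50 uM. Activity read 1 h later as mobility-shift fluorescence, loss of signal relative to DMSO.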

For assay [14], the target named is human Phosphodiesterase 10 (PDE10), PDE10A (gene 10846) (UniProt Q9Y233). Briefly: NVS_ENZ_hPDE10: NovaScreen (NVS) Enzymatic Assay for human Phosphodiesterase 10 (PDE10) (AID 2283195). A digest of the protocol: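 Fluorescence/mobility-shift readout of PDE10A enzyme activity, taken 1 h post-dosing. Primary screen in duplicate at 25 uM; actives (e.g. ≥30% inhibition) retested as singleton concentration-response, top concentration 50 uM.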

In assay [15] the target is sheep Cyclooxygenase-1 (Cox1), PTGS1 (gene 443551) (UniProt P05979). Briefly: NVS_ENZ_oCOX1: NovaScreen (NVS) Enzymatic Assay for sheep Cyclooxygenase-1 (Cox1) (AID 2283239).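 Also: actives reduce cyclooxygenase activity so potencies are for inhibitors.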 The gist of the method: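 Absorbance read-out of cyclooxygenase activity in a cell-free preparation from sheep seminal vesicles, taken 0.66 hour after dosing. Initial testing was in duplicate at 25 uM, and confirmatory testing was run in concentration series.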

Assay [16] has as its target Glucocorticoid receptor (Homo sapiens) (UniProt P04150). Briefly: ATG_GR_TRANS: Attagene TRANS-FACTORIAL HepG2 Assay for human Glucocorticoid Receptor (GR) (AID 2282978).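 Also: activators score as hits since higher reporter transcript over DMSO is fitted.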 The conditions noted are these: HepG2 Attagene TRANS GR reporter, mRNA transcription. A digest of the protocol: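 HepG2 cells transiently transfected with GAL4-UAS reporter units and exogenous GR-Gal4 chimera, dosed 24 h. Reporter mRNA by RT-PCR, FAM labeling, HpaI digest and capillary electrophoresis; gain-of-signal fit versus DMSO.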

Assay [17] deals with PGR (gene 5241) (UniProt P06401). Description: TOX21_PR_BLA_Followup_Antagonist_ratio: Tox21 HEK293 Progesterone Receptor (PR) Antagonism Beta-lactamase Follow-Up Assay, Ratio (AID 2283934). The gist of the method: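 HEK293T PR-UAS-bla, 2% CS-FBS; 6 hr plating, then cpd + R5020 (1 nM final), 16 hr 37C/5% CO2. B/G FRET substrate 2 h RT. Ratio ch2/ch1 vs DMSO; CellTiter-Glo viability multiplexed, autofluorescence checked.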

A short description of assay [18]: TOX21_PR_BLA_Followup_Agonist_viability: Viability Assessment in the Tox21 HEK293 Progesterone Receptor (PR) Agonism Beta-lactamase Follow-Up Assay (AID 2283935).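 Also: cells exposed to compound for 16 hr at 37 °C; signal loss means lower viability so actives are cytotoxic.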 The gist of the method:
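HEK293T PR-UAS-bla, 3,000 cells/well, 2% CS-FBS; 6 hr pre-incubation; cpd in DMSO, 16 hr 37C; LiveBLAzer 2 hr RT, then CellTiter-Glo 30 min RT, luminescence. Decrease = lost viability.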

Assay [19] can be described thus: TOX21_PR_BLA_Followup_Antagonist_viability: Viability Assessment in the Tox21 HEK293 Progesterone Receptor (PR) Antagonism Beta-lactamase Follow-Up Assay (AID 2283936).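 Also: hits lower the luminescence signal meaning cytotoxicity.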 The gist of the method:
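PR-UAS-bla HEK293T cells (3,000/well, 2% charcoal-stripped FBS) given compound plus R5020 agonist, 16 h at 37C. CellTiter-Glo added after bla read, 30 min at room temperature; luminescence loss indicates cytotoxicity.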

In assay [20] the target is THRB (gene 7068) (UniProt P10828). Briefly: TOX21_TRB_BLA_Antagonist_Followup_ratio: Tox21 Thyroid Hormone Receptor beta Antagonism Beta-lactamase (BLA) Follow-Up Assay, Ratio (AID 2283958). The gist of the method:
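HEK293T TRb-bla (GAL4 DBD + hTRβ LBD), 2% cs-FBS phenol red-free DMEM, 5 h attach; cpds 11-pt triplicate, 18 h 37C; CCF4-AM 2 h RT; 460/530 ratio vs DMSO; CellTiter-Glo viability same wells.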

Inconclusive results are not listed. The source made the active and inactive calls. The calls were made as follows, unless noted: active = hit-call score of the fitted dose curve at least 0.9, where 1 is the maximum; inconclusive = response in the unintended direction; inactive = score below 0.9.

Chain of Estrogen receptor (Homo sapiens) (P03372 whole entry, looked up, the tested form may be a part): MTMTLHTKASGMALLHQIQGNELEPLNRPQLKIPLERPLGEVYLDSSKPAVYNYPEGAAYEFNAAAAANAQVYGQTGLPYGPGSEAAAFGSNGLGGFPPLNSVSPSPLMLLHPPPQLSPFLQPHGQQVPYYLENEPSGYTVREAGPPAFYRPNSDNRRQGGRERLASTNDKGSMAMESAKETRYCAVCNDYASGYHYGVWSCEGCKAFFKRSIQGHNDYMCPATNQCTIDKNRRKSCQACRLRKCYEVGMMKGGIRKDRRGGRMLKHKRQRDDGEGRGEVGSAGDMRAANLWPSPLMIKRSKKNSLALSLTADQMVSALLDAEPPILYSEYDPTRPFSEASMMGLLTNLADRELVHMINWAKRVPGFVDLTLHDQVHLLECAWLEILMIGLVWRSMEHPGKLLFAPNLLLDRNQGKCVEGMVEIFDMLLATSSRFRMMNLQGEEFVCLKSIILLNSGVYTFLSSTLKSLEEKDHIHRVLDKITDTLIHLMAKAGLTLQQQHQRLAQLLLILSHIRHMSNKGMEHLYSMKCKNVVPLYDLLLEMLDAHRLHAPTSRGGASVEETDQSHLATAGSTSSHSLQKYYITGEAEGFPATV
Chain of PGR (gene 5241) (P06401 whole entry, looked up): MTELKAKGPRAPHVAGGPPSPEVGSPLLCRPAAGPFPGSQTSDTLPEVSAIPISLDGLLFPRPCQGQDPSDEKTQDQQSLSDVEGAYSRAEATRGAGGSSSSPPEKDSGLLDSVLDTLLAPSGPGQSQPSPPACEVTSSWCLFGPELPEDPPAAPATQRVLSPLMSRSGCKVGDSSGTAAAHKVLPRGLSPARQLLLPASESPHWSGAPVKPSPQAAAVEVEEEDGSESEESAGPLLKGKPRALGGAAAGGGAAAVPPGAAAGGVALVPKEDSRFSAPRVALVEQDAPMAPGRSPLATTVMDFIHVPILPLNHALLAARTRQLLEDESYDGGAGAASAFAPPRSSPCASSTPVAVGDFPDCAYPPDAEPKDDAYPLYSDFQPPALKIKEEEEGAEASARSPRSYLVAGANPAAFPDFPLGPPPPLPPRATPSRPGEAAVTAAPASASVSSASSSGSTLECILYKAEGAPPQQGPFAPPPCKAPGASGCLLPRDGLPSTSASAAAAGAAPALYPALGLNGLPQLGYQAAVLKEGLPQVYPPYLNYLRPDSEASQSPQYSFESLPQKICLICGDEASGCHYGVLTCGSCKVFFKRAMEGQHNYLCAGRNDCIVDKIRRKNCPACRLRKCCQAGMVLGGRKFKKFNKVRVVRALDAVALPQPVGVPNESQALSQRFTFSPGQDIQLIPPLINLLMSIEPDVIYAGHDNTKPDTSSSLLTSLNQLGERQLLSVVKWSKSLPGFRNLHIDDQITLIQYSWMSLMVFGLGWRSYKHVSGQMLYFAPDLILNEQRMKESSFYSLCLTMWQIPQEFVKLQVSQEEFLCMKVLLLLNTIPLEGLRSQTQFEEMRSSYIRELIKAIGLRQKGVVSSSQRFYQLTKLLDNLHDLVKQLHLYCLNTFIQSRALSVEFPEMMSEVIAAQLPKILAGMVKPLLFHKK
Chain of human Ephrin type-A Receptor 1 (EphA1), EPHA1 (gene 2041) (P21709 whole entry, looked up): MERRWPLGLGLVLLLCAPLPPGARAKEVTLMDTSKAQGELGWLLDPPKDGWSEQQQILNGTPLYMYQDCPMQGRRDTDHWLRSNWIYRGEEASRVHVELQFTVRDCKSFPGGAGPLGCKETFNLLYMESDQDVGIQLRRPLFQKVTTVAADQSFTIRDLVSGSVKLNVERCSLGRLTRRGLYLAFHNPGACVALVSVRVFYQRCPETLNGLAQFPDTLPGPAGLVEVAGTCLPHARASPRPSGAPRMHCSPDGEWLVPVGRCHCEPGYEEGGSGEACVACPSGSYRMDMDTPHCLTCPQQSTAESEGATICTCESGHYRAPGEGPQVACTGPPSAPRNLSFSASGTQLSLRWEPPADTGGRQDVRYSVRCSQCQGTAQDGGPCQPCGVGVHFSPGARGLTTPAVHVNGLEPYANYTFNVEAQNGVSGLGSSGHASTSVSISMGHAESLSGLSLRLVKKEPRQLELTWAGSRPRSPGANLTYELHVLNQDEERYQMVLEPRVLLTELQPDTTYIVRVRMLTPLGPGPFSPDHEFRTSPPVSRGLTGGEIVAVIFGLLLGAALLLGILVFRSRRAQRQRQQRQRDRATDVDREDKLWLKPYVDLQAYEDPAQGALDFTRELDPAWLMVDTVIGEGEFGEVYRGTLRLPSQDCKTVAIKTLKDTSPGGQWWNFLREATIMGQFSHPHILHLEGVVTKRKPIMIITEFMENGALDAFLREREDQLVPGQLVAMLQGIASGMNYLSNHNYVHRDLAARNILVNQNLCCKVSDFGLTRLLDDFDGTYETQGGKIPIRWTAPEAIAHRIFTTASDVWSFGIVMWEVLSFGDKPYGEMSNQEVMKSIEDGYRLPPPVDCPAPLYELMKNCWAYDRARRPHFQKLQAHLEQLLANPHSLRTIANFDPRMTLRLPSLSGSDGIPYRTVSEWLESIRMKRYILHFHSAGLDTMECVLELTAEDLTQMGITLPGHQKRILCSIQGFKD
Chain of Peroxisome proliferator-activated receptor gamma (Homo sapiens) (P37231 whole entry, looked up, the tested form may be a part): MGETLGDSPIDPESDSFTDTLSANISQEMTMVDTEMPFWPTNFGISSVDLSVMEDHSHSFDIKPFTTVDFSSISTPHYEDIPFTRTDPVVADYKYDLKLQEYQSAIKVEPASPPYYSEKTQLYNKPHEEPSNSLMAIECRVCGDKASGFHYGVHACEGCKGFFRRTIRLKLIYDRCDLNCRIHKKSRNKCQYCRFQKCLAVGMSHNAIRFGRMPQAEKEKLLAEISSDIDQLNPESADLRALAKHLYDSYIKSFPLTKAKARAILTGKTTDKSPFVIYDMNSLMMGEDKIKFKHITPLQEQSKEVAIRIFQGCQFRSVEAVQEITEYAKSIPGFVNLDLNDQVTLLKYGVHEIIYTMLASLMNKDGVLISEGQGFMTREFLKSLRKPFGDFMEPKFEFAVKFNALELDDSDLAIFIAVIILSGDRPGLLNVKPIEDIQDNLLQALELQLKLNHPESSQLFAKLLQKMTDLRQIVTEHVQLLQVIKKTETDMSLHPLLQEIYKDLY
Chain of THRB (gene 7068) (P10828 whole entry, looked up, the tested form may be a part): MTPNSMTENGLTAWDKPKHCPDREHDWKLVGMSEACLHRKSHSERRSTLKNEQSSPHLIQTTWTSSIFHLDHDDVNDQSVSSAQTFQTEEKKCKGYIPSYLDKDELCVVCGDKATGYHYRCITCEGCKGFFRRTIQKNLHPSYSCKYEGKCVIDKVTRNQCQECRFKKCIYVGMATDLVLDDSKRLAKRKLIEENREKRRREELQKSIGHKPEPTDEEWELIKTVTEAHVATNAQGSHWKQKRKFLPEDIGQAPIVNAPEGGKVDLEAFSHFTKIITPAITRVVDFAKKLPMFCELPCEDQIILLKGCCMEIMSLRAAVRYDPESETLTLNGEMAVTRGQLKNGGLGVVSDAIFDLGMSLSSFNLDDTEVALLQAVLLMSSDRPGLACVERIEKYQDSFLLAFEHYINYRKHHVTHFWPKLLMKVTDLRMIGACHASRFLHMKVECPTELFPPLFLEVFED
Chain of Bile acid receptor (Homo sapiens) (Q96RI1 whole entry, looked up, the tested form may be a part): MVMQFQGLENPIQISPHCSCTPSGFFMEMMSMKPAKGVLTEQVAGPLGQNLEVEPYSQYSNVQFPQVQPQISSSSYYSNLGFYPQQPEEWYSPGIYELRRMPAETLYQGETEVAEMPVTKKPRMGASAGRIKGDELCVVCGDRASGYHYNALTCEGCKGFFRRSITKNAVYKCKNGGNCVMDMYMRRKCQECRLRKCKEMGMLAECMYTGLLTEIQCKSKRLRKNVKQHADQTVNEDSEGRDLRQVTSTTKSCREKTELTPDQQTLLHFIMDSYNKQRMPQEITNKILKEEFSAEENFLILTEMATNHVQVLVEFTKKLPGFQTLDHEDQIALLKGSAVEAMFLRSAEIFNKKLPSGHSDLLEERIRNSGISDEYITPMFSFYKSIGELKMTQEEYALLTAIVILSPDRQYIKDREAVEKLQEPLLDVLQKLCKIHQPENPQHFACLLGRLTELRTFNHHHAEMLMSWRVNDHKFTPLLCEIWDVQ
Chain of Retinoic acid receptor alpha (Homo sapiens) (P10276 whole entry, looked up, the tested form may be a part): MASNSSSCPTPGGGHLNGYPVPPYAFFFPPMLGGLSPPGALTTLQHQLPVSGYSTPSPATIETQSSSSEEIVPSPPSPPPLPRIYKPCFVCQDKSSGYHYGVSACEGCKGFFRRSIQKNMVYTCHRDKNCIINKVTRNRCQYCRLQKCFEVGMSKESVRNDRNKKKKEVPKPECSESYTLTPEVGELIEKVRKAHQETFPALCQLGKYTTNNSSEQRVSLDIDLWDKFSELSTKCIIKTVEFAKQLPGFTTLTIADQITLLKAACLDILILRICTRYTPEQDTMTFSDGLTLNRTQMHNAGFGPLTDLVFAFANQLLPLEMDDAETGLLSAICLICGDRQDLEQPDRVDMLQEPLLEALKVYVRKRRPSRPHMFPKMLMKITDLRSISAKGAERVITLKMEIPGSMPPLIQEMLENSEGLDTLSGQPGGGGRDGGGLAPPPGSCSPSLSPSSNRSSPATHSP
Chain of sheep Cyclooxygenase-1 (Cox1), PTGS1 (gene 443551) (P05979 whole entry, looked up): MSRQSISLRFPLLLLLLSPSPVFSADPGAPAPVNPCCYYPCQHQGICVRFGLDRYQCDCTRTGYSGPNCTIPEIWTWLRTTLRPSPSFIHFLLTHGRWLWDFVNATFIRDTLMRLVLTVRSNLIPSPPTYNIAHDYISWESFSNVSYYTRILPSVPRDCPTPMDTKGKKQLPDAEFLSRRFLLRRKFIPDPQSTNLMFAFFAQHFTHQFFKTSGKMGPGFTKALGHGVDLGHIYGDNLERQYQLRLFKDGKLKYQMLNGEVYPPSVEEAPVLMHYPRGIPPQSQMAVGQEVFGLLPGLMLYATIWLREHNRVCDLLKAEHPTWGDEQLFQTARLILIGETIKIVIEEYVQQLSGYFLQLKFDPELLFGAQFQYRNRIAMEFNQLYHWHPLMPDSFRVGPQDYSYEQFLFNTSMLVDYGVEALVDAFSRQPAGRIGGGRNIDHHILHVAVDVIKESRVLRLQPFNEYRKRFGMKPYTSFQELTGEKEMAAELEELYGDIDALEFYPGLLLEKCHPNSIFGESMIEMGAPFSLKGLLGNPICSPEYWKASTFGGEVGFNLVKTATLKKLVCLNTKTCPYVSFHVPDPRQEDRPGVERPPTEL

With `CC(=O)OC(C)(C)Cc1ccccc1`, the outcome in assay [1] was inactive.
With `CCCCC(CC)COC(=O)C=Cc1ccc(OC)cc1` (stereo not given), the outcome in assay [2] and in assay [3] was inactive.
Regarding `COc1ccc(C(=O)c2ccccc2O)c(O)c1`, the compound was classed as inactive in assay [2]. For the same compound, the concentration at half-maximal activity (AC50) (as a rule, the concentration at which the activity in the assay is half-maximal) in assay [3] was 81.7 µM (active).
Consider `CCC(C)(CCC(C)C)C(=O)O` (stereo not given), for which the compound was called inactive in assay [4] and in [5]. Moreover, in assay [6], the AC50 is 2.32 µM (active).
`CCO[Si](CCCN)(OCC)OCC`: the outcome in assay [7], in [8], in assay [9], in assay [10], in assay [1] and in assay [11] was inactive. In addition, the call in [12] was inactive.
Turning to `CCOC(=O)c1ccccc1`, the compound was classed as inactive in assay [7], in [8], in assay [9], in [10], in [11] and in assay [12].
As to `C[N+](C)(C)CC(=O)[O-]`, the call in [13], in [14] and in assay [15] was inactive.
Take `CCO[Si](OCC)(OCC)c1ccccc1`: the call in assay [13] was inactive. Besides, in [6], the AC50 is 1.37 µM (active).
In the case of `N#CCN(CC#N)CCN(CC#N)CC#N`, the compound was called inactive in assay [16], in [13] and in assay [15]. Also, the AC50 in assay [14] was 12.1 µM (active).
Turning to `Cc1ccnc(N)c1`, the outcome in assay [4] and in [5] was inactive.
In the case of `CC/C=C\CCCCCO`, in [16], the outcome was inactive.
As for `Oc1ccc2c(c1)Cc1ccccc1-2`, the AC50 in assay [17] was 29.4 µM (active). Moreover, the outcome in assay [18] and in assay [19] was inactive.
With `Cc1oc(C)c(C(=O)Nc2ccccc2)c1C`, in assay [20], the result was inactive.
As to `O=[Se](O)O`, the AC50 in [20] was 1.64 µM (active).
For `CC(O)(c1ccc(Cl)cc1)c1ccc(Cl)cc1`, the AC50 in assay [17] was 46.1 µM (active). In addition, the call in assay [18] and in assay [19] was inactive.
As for `O=C(CCCCCCC(=O)Nc1ccccc1)NO`, in assay [20], the outcome was inactive.
With `CC(COc1ccccc1)N(CCCl)Cc1ccccc1` (stereo not given), in [17], the AC50 is 31.6 µM (active). In addition, the call in assay [18] and in assay [19] was inactive.

The values above are taken from PubChem BioAssay (EPA / NIEHS).
